TDP1 cell CPT – growth inhibition of DT40 Tdp1-/-;hTDP1 cells with camptothecin (screen for TDP1 inhibitors); chicken DT40 Tdp1-/-;hTDP1 cells + 20 nM CPT, ATP luminescence, 48 h; 420,000 tested, 12% active; Potency, µM (highest dose often 46.2 µM), without a hit: at the top dose activity change, negative = growth inhibition, hits mostly inhibitors; note: nearly all actives have a fitted effect of over 55% in size
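Chicken DT40 Tdp1-/- cells stably complemented with human TDP1 were seeded at 400 cells/well in medium containing 20 nM camptothecin, exposed to pin-transferred compounds, and grown at 37 °C for at least 48 hr. Viability was read as ATP luminescence.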
HT1080 IDH1KD tx – toxicity to HT-1080 IDH1 knockdown cells (counter line); HT-1080 IDH1 knockdown viability, ATP luminescence, 48 h; Potency, µM (top dose mostly 46.1 µM), for inactives: top-dose activity, negative = toxicity, most hits filed as cytotoxic; 360,000 tested, 2% active;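 note: 0% = DMSO wells and -100% = cell-free medium wells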
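% activity derives from luminescence (CellTiter-Glo), normalised to DMSO and no-cell wells. HT-1080-IDH1KD cells, 750/well, had 48 h compound exposure at 37 °C.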
KB-V1 MDR tox – kills drug-selected multidrug resistant KB-V1 cells | KB-V1 MDR cells viability, CellTiter-Glo, 72 h | 400,000 tested, 3.4% active | Potency, µM (titrated, usually from 46.1 µM), actives largely listed as cytotoxic; note: nearly all actives have a fitted effect of over 60% in size
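Drug-selected KB-V1 cells, grown in DMEM lacking phenol red with 10% FBS, receive compound titrations; after three days at 37 degrees C, surviving cell ATP is quantified by CellTiter-Glo luminescence and responses normalized and curve-fitted.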
KB-3-1 tox – kills parental KB-3-1 adenocarcinoma cells. KB-3-1 viability, CellTiter-Glo ATP luminescence, 72 h. Potency, µM (titrated, usually from 46.1 µM), actives largely listed as cytotoxic. 400,000 tested, 1.4% active. AID 1347075; note: nearly all actives have a fitted effect of over 60% in size
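Multi-concentration cytotoxicity screen in KB-3-1 cells grown in DMEM lacking phenol red with 10% FBS. After 72 h at 37 °C with compound, ATP-dependent luminescence was recorded.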
HT1080-NT tox – kills 2HG-producing HT-1080-NT fibrosarcoma cells. HT-1080-NT fibrosarcoma viability, CellTiter-Glo ATP luminescence, 48 h. Potency, µM (highest dose often 46.1 µM), for the others: at the highest dose activity, negative = less viability, hits mostly cytotoxic. 360,000 tested, 1.6% active. AID 686970;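 note: NT is the 2HG producing partner of a matched IDH1 knockdown line; 0% = DMSO-treated cells and -100% = media-only wells without cells; nearly all actives have a fitted effect of over 55% in size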
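A 48-hour cytotoxicity screen used HT-1080-NT cells plated 2 hours before compound delivery. ATP-based CellTiter-Glo luminescence measured viability, normalized to DMSO and no-cell controls.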
TDP1 cell noCPT – qHTS for Inhibitors of human tyrosyl-DNA phosphodiesterase 1 (TDP1): qHTS in cells in absence of CPT. DT40 Tdp1-/- hTDP1 cells, no CPT, ATP luminescence, 48 h. 420,000 tested, 15% active. Potency, µM (doses to about 46.2 µM), for inactives: at the top dose activity change, negative = growth inhibition, actives largely listed as inhibitors. AID 686978, 2013; note: nearly all actives have a fitted effect of over 55% in size
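Compound effects on proliferation are scored in DT40 Tdp1-/-;hTDP1 cells in the absence of CPT. ATP levels (CellTiter-Glo luminescence) are recorded after a ≥48 hr, 37 °C incubation.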
Starred values were filed as active, the others as inactive; i = inactive; ? = inconclusive; nt = no result shown; [ ] = another dose, or the depositor's remark. Only some compounds are listed: those with a hit (about 19% of all), similar ones and a draw of the others. Calls come from the whole dose curve; as a rule, active = well fitted curve in the direction sought with a large enough effect; inconclusive = small, poorly fitted or top-dose-only effect, or another doubt; inactive = no such curve, though single readings can be large; an effect the other way counts as inactive or inconclusive. Unless noted, % is set by controls: 0 for no effect and ±100 for the full control effect; potency is the fitted concentration of half-maximal effect.

SMILES | TDP1 cell CPT | HT1080 IDH1KD tx | KB-V1 MDR tox | KB-3-1 tox | HT1080-NT tox | TDP1 cell noCPT
CC(=O)c1ccccc1NS(=O)(=O)c1c(C)nn(-c2ccccc2)c1C | ? | -17% | 9.2µM* | i | -10% | ?
O=C(CC1OCC2CCCN2C1=O)Nc1ccc([N+](=O)[O-])cc1 (configuration not stated) | 16µM* | 16% | i | i | 12% | ?
Cc1noc(C)c1COc1cccc(C(=O)Nc2ccccc2)c1 | 18% | 13% | i | i | 3% | -2%
COc1ccc(NS(=O)(=O)c2ccc(SC)cc2)c(OC)c1 | -27% | -17% | 18µM* | i | -16% | ?
CCOC(=O)c1c(C)[nH]c(C(=O)COC(=O)CCNS(=O)(=O)c2ccc(NC(C)=O)cc2)c1C | 0% | 1% | ? | i | 10% | -15%
COC(=O)C(=Cc1ccccc1[N+](=O)[O-])C(=O)OC | 8.2µM* | 0% | i | i | ? | 12µM*
COc1ccc(-c2c3c(=O)n(C)c(=O)n(C)c3cn2-c2cccc(N)c2)cc1 | ? | nt | i | i | nt | 23µM*
COc1ncnc2c1NC1=C(S2)C(=NCCC(=O)O)CC(C)(C)C1 | -5% | 4% | i | i | 16% | -24%
O=C(c1cn(-c2ccccc2)nc1-c1ccncc1)n1nnc2ccccc21 | 16µM* | -2% | i | i | -3% | -29%
Nc1ccc2nn(-c3cccc4ccccc34)nc2c1 | 12µM* | -4% | i | i | -11% | 16µM*
CN(Cc1ccccc1)C(=O)Cn1nnc(-c2ccccc2)c1COc1ccccc1 | ? | -12% | i | i | -17% | 21µM*
Cc1c(Cl)cccc1NC(=O)C1CCN(c2ncnc3c2nc2n3CCCCC2)CC1 | ? | nt | nt | nt | nt | -6%
CCNC(=O)c1cc(NC(=O)COC)cc2nc(-c3ccncc3)n(C)c12 | ? | nt | nt | nt | nt | -15%
CC(C)CCNC(=O)c1ccc2c(c1)N(Cc1ccccc1)C(=O)CS2=O (configuration not stated) | 21µM* | -1% | i | i | 0% | ?
COc1ccc(NC(=O)c2ncoc2-c2ccco2)cc1Cl | -3% | nt | i | ? | nt | -13%
Cc1ccc2nc(-c3ccc(NC(=O)CNC4CC4)cc3)sc2c1 | 16µM* | -3% | i | i | 3% | 18µM*
CCOC(=O)CC1(C)Oc2ccccc2N1S(=O)(=O)c1ccc(C)cc1 (configuration not stated) | 21µM* | -26% | i | i | -10% | ?
CCOC(=O)c1ccccc1NC(=O)c1cn(-c2ccc(OC)cc2)c(=O)c2ccccc12 | ? | -30% | ? | i | ? | ?
Cc1cccc(NC(=O)c2cccc3c2-c2ccccc2C3=O)n1 | ? | -23% | i | i | -11% | 16µM*
O=C(Nc1nccs1)[C@@H]1CC=C[C@@H]2CCN(Cc3ccc(Cl)c(Cl)c3)C(=O)[C@@H]21 | ? | nt | ? | i | nt | ?
C=CCNC(=O)c1sc(-c2ccccc2)nc1C | 1% | 13% | i | i | 14% | -2%
CN1CCCC(CNC(=O)c2cnn(-c3ncc4c(n3)-c3ccccc3CC4)c2C2CC2)C1 (configuration not stated) | -12%[9.04 µM] | nt | nt | nt | nt | -10%
COc1ccc(NC(=O)C[C@H]2C(=O)N(Cc3ccccc3)C[C@@H]2CSC)cc1 | ? | -8% | ? | i | 1% | ?
COc1ccc(C2CC(c3ccccc3)=NN2c2ccc(N)cc2)cc1 (configuration not stated) | ? | ? | 21µM* | ? | ? | 21µM*
COc1ccc(-c2nnc(N3CCOCC3)c3ccccc23)cc1 | -15% | 9% | i | i | 15% | 19%
SMILES | TDP1 cell CPT | HT1080 IDH1KD tx | KB-V1 MDR tox | KB-3-1 tox | HT1080-NT tox | TDP1 cell noCPT
COc1ccc(C(=O)OCC(=O)N2CCCCCC2)cc1S(=O)(=O)N1CCOCC1 | -11% | -3% | i | i | 7% | 17%
CCN(CC(=O)Nc1cc(C)on1)CC(=O)Nc1ccccc1C(F)(F)F | 4% | -10% | 18µM* | i | -5% | -2%
Cc1ccc(S(=O)(=O)N(CCO)Cc2cc3ccc(C)c(C)c3[nH]c2=O)cc1 | ? | -20% | 16µM* | i | -19% | ?
CCn1c(=N)n(CC(=O)c2ccc(Cl)c(Cl)c2)c2ccccc21 | 26µM* | 23µM* | 16µM* | ? | ? | 21µM*
COc1ccc(-c2c[n+](CC(=O)c3ccccc3)c3n2CCCCC3)cc1 | 7.3µM* | ? | i | ? | ? | 4.1µM*
Cc1c(CCOC(=O)CC23CC4CC(CC(C)(C4)C2)C3)sc[n+]1CC(=O)c1ccccc1 | 16µM* | -28% | i | i | -20% | 16µM*
O=C(NCC(=O)N1CCN(c2ccccc2O)CC1)c1cccs1 | -4% | -12% | i | i | 0% | -24%
CSCCCN1CCC(n2nccc2NC(=O)CCCc2ccccc2)CC1 | ? | -2% | nt | nt | -6% | -26%
N/C(=N\c1nc2ccccc2o1)NC(=O)c1ccccc1NC(=O)c1ccccc1 | 5.2µM* | ? | i | i | ? | 3.7µM*
CCNC(=O)C1(C)CCN(C(=O)CCc2ccccc2)C1 (configuration not stated) | -6% | -2% | i | i | ? | -22%
CC1CN(C(=O)/C=C/c2ccc(SC(F)F)cc2)CC(C)O1 (configuration not stated) | ? | 14% | i | i | 20% | 13µM*
CCCCN(CCCC)CCNC(=O)CSCc1ccc(C)cc1 | 26µM* | -10% | i | i | 0% | 21µM*

Screening data from PubChem BioAssay.
